Measured values: PubChem BioAssay (NCATS)
Inconclusive results are not listed. Activity calls are given as the source filed them. Unless noted, calls follow the shape of the dose curve; as a rule, active = well fitted curve in either direction with a large enough effect (not every such curve was filed as active); inconclusive = small, poorly fitted or top-dose-only effect, or another doubt; inactive = flat fitted curve, though single readings scatter.

Key:
[1] = biological target: Lysosomal acid glucosylceramidase (Homo sapiens) (UniProt P04062); experiment: Glucocerebrosidase-p2 (AID 348; in the data active = potency below about 10 µM; also: potency is read from the fitted curve at half-maximal effect); details: purified GBA, blue fluorogenic substrate, 40 min
Method in brief: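 Normal human glucocerebrosidase (0.2 nM) with blue fluorogenic substrate (80 uM final) in citrate/phosphate pH 5.9 with 10mM sodium taurocholate, 0.01% tween-20; 40 min RT, NaOH/glycine stop; fluorescence Ex 365/Em 440; AC50 from a titration from 0.6 nM upwards.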

[2] = AP1 Signaling Pathway (AID 357); details: ME-180 AP-1-bla reporter, EGF-induced, beta-lactamase ratio, 5 h; at 7.69 µM (top of the series) unless noted;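 also: ME-180 reporter cells stimulated with EGF at its EC50 level; % is scaled to controls: 0 for no effect and ±100 for the full control effect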
Method in brief: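 Beta-lactamase reporter under AP-1 response element, ME-180 background. Stimulus: EC50 EGF. Compound exposure 5 h, 37 °C. Detection: CCF4, 2.5 h RT, 460/530 nm. Values: AC50 from titration.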

[3] = biological target: Cytochrome P450 1A2 (Homo sapiens) (UniProt P05177); experiment: p450-cyp1a2 (AID 410; calls by dose curve; also: potency is read from the fitted curve at half-maximal effect;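 as to activity change, negative = inhibition: -100% = full effect of reference inhibitor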); details: recombinant CYP1A2, luciferin-ME demethylation, luminescence; series mostly up to 11.4 µM
Method in brief: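 Luminescent demethylation readout: Luciferin-ME (100uM, equal to Km) turned over by 20nM CYP1A2 for 60 min at room temperature after NADPH regeneration addition, following 10 min compound preincubation. Normalization used 57 uM furafylline as full inhibition.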

[4] = NFAT Signaling Pathway (AID 444); details: Jurkat NFAT-bla M1, carbachol, beta-lactamase ratio, 5 h; at 7.69 µM (top of the series) unless noted;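 also: carbachol stimulus at about its EC50 of 1 µM final; % is scaled to controls: 0 for no effect and ±100 for the full control effect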
Method in brief: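 Jurkat cells with NFAT-driven β-lactamase reporter and co-expressed M1 receptor, stimulated with carbachol (final 1 uM, ~EC50), compound titration, 5 h at 37 °C. CCF4 loaded 1 h at RT; 460/530 nm ratio gave %activity and AC50.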

[5] = Stat Signaling Pathway (AID 446); details: ME-180 (cervical carcinoma) SIE beta-lactamase reporter, IL-6 stimulated, 5 h; at 7.69 µM (top of the series) unless noted;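 also: ME-180 cervical cancer cells given 40 pM IL-6 alongside compound; SIE-controlled beta-lactamase reporter measured as 460/530 nm FRET emission ratio; % is scaled to controls: 0 for no effect and ±100 for the full control effect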
Method in brief: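 Overnight-plated ME-180 cells bearing a STAT Inducible Element beta-lactamase reporter; 5 h co-exposure to compound and 40 pM IL-6; values normalized to 300 pM IL-6 and 125 nM JAK inhibitor controls.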

[6] = biological target: Glucocorticoid receptor (Homo sapiens) (UniProt P04150); experiment: GR-GFP Redistribution (AID 450;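 active = compounds whose dose series gives a full or clear partial fitted curve of increased nuclear translocation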; also: potency is read from the fitted curve at half-maximal effect); details: U2OS GR-GFP nuclear translocation, laser cytometry, 2 h
[7] = biological target: Glucocorticoid receptor (Homo sapiens) (UniProt P04150); experiment: GR-EFC Redistribution (AID 451; calls by dose curve; also: potency is read from the fitted curve at half-maximal effect); details: CHO-K1 GR-EFC translocation, beta-gal luminescence, 2 h
Method in brief: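 CHO-K1 cells expressing nuclear EA and GR-ED fragments of b-gal; compounds titrated up to 46 uM final, 2 h at 37 C. GR nuclear translocation read as complemented b-gal luminescence after 1 h RT detection.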

[8] = biological target: Mitogen-activated protein kinase 10 (Mus musculus) (UniProt Q61831); experiment: JNK3 AlphaScreen Assay (AID 530); details: JNK3 lysate, c-Jun phosphorylation; series mostly up to 11.4 µM;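 also: kinase came from lysate of stimulated human HepG2 cells; signal reports phosphorylation of biotinylated GST-cJun 1-79 at Ser73 with 10 µM ATP; % is scaled to controls: 0 for no effect and ±100 for the full control effect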
Method in brief: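 Activity was read by AlphaScreen after JNK3-containing HepG2 lysate (cytokine pre-activated) phosphorylated biotinylated GST-cJun with 10 uM ATP at room temperature. Phospho-Ser73 cJun antibody with Protein-A acceptor beads provided detection.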

[9] = biological target: 3',5'-cyclic-AMP phosphodiesterase 4B (Homo sapiens) (UniProt Q07343); experiment: qHTS Assay for Inhibitors of PDE-IV (AID 607; active = well fitted activation curve with a large enough effect in the main read-out, with a control signal flat, not every such curve was filed as active; also: % of control where 0% means no effect); details: HEK293 ACTOne CNG channel cells, membrane potential fluorescence; series mostly up to 22.9 µM
Method in brief: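 Live HEK293 cells with a modified cyclic nucleotide-gated (CNG) channel report intracellular cAMP via membrane-potential dye fluorescence (ex 535/em 590 nm). Endogenous PDE-IV was targeted. Compounds were tested at up to 22.9 uM final; RO 20-1724 100 uM served as control.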

Chain of 3',5'-cyclic-AMP phosphodiesterase 4B (Homo sapiens) (Q07343 whole entry, looked up): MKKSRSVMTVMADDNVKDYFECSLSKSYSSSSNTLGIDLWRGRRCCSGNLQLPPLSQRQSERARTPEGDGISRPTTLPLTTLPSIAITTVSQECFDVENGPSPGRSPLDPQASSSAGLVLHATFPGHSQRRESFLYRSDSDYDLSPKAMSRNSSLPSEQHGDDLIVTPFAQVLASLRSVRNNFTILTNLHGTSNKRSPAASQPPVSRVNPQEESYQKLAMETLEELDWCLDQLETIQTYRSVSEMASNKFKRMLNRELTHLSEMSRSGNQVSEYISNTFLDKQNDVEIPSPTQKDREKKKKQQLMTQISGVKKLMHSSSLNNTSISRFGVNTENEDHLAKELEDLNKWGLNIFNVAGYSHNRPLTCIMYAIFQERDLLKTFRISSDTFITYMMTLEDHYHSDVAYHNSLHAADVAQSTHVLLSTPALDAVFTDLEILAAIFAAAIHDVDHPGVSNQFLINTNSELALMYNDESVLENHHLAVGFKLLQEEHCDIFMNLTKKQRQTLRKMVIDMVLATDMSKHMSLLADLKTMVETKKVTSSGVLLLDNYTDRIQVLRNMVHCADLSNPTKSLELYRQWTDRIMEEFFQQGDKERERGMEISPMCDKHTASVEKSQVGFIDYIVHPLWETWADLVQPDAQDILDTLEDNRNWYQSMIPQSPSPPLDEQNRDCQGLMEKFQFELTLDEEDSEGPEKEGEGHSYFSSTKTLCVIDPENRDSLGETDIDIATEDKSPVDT
Chain of Cytochrome P450 1A2 (Homo sapiens) (P05177 whole entry, looked up): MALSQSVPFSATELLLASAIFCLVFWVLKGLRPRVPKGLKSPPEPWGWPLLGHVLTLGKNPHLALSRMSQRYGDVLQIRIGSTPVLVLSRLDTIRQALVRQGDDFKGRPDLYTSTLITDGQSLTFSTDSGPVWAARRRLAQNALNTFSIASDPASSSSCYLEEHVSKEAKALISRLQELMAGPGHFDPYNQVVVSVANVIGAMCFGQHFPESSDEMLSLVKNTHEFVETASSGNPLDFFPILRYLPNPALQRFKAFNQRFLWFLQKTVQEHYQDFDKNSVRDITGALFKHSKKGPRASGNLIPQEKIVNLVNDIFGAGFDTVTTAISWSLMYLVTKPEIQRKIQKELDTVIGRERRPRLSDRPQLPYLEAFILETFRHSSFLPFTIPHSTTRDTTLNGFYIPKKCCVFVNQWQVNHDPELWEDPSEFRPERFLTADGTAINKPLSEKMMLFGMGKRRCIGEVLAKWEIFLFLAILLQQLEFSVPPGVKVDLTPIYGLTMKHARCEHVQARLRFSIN
Chain of Lysosomal acid glucosylceramidase (Homo sapiens) (P04062 whole entry, looked up): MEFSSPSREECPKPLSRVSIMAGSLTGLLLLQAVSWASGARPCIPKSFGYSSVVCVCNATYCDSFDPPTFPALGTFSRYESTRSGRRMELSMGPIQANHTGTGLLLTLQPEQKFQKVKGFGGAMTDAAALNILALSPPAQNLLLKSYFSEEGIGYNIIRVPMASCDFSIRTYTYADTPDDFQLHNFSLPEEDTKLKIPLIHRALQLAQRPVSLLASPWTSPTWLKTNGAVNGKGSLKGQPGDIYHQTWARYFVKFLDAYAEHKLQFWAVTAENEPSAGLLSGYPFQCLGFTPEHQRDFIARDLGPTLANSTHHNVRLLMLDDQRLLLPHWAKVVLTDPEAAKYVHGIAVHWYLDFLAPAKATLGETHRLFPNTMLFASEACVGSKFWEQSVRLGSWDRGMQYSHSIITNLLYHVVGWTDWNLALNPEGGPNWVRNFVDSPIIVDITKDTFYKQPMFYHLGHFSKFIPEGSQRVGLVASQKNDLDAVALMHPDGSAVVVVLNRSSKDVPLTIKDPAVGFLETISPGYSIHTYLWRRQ
Chain of Glucocorticoid receptor (Homo sapiens) (P04150 whole entry, looked up, the tested form may be a part): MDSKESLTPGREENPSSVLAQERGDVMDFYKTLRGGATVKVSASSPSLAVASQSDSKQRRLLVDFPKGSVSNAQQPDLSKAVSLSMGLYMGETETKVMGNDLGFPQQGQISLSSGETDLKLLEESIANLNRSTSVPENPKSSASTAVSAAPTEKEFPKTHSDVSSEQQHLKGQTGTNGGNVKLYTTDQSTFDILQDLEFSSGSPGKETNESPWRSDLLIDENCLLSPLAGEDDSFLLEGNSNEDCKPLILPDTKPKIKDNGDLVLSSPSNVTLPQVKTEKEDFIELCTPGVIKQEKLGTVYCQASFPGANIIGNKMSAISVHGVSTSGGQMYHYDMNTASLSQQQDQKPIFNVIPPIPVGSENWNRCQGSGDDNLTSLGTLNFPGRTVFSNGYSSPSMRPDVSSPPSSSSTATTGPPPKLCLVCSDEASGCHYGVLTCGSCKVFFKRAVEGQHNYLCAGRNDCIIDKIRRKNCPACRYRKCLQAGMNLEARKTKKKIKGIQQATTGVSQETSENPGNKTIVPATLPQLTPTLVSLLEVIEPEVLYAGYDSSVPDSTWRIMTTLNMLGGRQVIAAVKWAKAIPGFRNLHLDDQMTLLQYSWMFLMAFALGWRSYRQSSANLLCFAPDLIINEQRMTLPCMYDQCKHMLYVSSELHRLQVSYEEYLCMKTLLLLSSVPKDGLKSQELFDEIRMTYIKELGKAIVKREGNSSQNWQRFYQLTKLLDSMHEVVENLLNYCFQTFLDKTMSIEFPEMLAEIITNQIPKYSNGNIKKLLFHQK

N#CCCn1c(=O)c(-c2ccccc2)nc2cnc(Oc3cccc(Cl)c3)nc21
inactive: Potency [1] > 11.4 µM | activity change, negative = inhibition [2] -25.4% | activity change, negative = inhibition [4] -23.9% | activity, negative = inhibition [5] -4.6% | Potency [6] > 9.22 µM | Potency [7] > 46 µM | Potency [8] | Potency [9]
active: Potency [3] 2.51 µM

C#CCSc1n[nH]c(-c2ccco2)n1
active: Potency [3] 2 µM
inactive: Potency [1] > 11.4 µM | activity change, negative = inhibition [2] -2.21% | activity change, negative = inhibition [4] 15.4% | activity, negative = inhibition [5] -3.07% | Potency [6] > 46 µM | Potency [7] > 9.22 µM | Potency [8] | Potency [9]

O[C@]1(c2ccccc2)c2ccccc2NC2=NCCN21
inactive: Potency [1] > 11.4 µM | activity change, negative = inhibition [2] 12.3% | Potency [3] | activity change, negative = inhibition [4] -13.7% | activity, negative = inhibition [5] 4.27% | Potency [6] > 46 µM | Potency [7] > 9.22 µM | Potency [8] | Potency [9]

C[C@]12CCC3c4ccc(OCC(=O)O)cc4CCC3C1CCC2=O (stereo not given in full)
inactive: Potency [1] > 11.4 µM | activity change, negative = inhibition [2] 6.42% | activity change, negative = inhibition [3] 0.7% [at 2.29 µM] | activity change, negative = inhibition [4] -1.29% | activity, negative = inhibition [5] 9.48% | Potency [6] > 46 µM | Potency [7] > 9.22 µM | Potency [8] | Potency [9]

C/C(CC/C(C)=N/O)=N/O
inactive: Potency [1] > 11.4 µM | activity change, negative = inhibition [2] 4.13% | activity change, negative = inhibition [3] -12.6% [at 2.29 µM] | activity change, negative = inhibition [4] 2.59% | activity, negative = inhibition [5] -4.99% | Potency [6] > 46 µM | Potency [7] > 9.22 µM | Potency [8] | Potency [9]

NC(N)=NC(N)=Nc1c(F)c(F)c(F)c(F)c1F
inactive: Potency [1] > 11.4 µM | activity change, negative = inhibition [2] 8.28% | activity change, negative = inhibition [3] 10.9% [at 2.29 µM] | activity change, negative = inhibition [4] -23.3% | activity, negative = inhibition [5] 3% | Potency [6] > 46 µM | Potency [7] > 9.22 µM | Potency [8] | Potency [9]

Nc1ncnc2nc(N3CCN(CCO)CC3)[nH]c12
inactive: Potency [1] > 11.4 µM | activity change, negative = inhibition [2] 2.43% | activity change, negative = inhibition [3] -1.2% [at 2.29 µM] | activity change, negative = inhibition [4] 8.33% | activity, negative = inhibition [5] -1.25% | Potency [6] > 46 µM | Potency [7] > 9.22 µM | Potency [8] | Potency [9]

NC(=O)Nc1n[nH]c(-c2ccccc2)n1
active: Potency [3] 3.16 µM
inactive: Potency [1] > 11.4 µM | activity change, negative = inhibition [2] 4.22% | activity change, negative = inhibition [4] -3.57% | activity, negative = inhibition [5] 2.91% | Potency [6] > 46 µM | Potency [7] > 9.22 µM | Potency [8] | Potency [9]

NC(=O)[C@@H]1CCCN1Cc1ccc2c(c1)OCO2
inactive: Potency [1] > 11.4 µM | activity change, negative = inhibition [2] -6.11% | activity change, negative = inhibition [4] 7.42% | activity, negative = inhibition [5] 6.27% | Potency [6] > 46 µM | Potency [7] > 9.22 µM | Potency [8] | Potency [9]
active: Potency [3] 3.16 µM

CN(C)CC(CN(C)C)c1ccccn1
inactive: Potency [1] > 11.4 µM | activity change, negative = inhibition [2] 3.76% | Potency [3] | activity change, negative = inhibition [4] 10.8% | activity, negative = inhibition [5] 1.27% | Potency [6] > 46 µM | Potency [7] > 9.22 µM | Potency [8] | Potency [9]

O=C(O)[C@H](Cc1cc(I)c(O)c(I)c1)C1CCCCC1
inactive: Potency [1] > 11.4 µM | activity change, negative = inhibition [2] -29.2% | activity change, negative = inhibition [3] -8.8% [at 2.29 µM] | activity change, negative = inhibition [4] 1.46% | activity, negative = inhibition [5] -16% | Potency [6] > 46 µM | Potency [7] > 9.22 µM | Potency [8] | Potency [9]

N#C[C@H]1CN[C@H](N)N[C@@H]1N
inactive: Potency [1] > 11.4 µM | activity change, negative = inhibition [2] 2.11% | activity change, negative = inhibition [3] -11.6% [at 2.29 µM] | activity change, negative = inhibition [4] 6.86% | activity, negative = inhibition [5] 13.9% | Potency [6] > 46 µM | Potency [7] > 9.22 µM | Potency [8] | Potency [9]

CCCCn1cnc2c(SC)ncnc21
active: Potency [3] 3.16 µM
inactive: Potency [1] > 11.4 µM | activity change, negative = inhibition [2] -0.746% | activity change, negative = inhibition [4] 5.83% | activity, negative = inhibition [5] 8.32% | Potency [6] > 46 µM | Potency [7] > 9.22 µM | Potency [8] | Potency [9]

O=C(O)C[C@H](Cc1ccccc1)C(=O)O
inactive: Potency [1] > 11.4 µM | activity change, negative = inhibition [2] 11% | Potency [3] | activity change, negative = inhibition [4] 2.62% | activity, negative = inhibition [5] -5.23% | Potency [6] > 46 µM | Potency [7] > 9.22 µM | Potency [8] | Potency [9]

Cc1ccc(S(=O)(=O)NC(=O)Nc2ncn[nH]2)cc1
inactive: Potency [1] > 11.4 µM | activity change, negative = inhibition [2] 3.19% | activity change, negative = inhibition [3] -21.5% [at 2.29 µM] | activity change, negative = inhibition [4] 13% | activity, negative = inhibition [5] 0.243% | Potency [6] > 46 µM | Potency [7] > 9.22 µM | Potency [8] | Potency [9]
